Measured values published in PubChem BioAssay (NCI).
About 79,000 compounds went through this panel and 15% of them were active in at least one assay; those are over-represented in the sample as a whole. Unmarked numbers belong to inactive results. Active and inactive are the calls of the source. Cut-off read from the data, not from the text of the source: active = growth inhibition above about 70%; inactive = the rest.

Columns and labels:
[1] = NCI Yeast Anticancer Drug Screen. Data for the rad50 strain (AID 155);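 note: 0% = growth of vehicle-only cultures of the same strain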; settings: S. cerevisiae rad50 strain growth inhibition, active compounds read high
Outline: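 A DNA repair-deficient yeast mutant serves as the test organism; compound-induced growth inhibition is calculated against vehicle-treated cells.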

[2] = NCI Yeast Anticancer Drug Screen. Data for the mec2-1 strain (AID 157); settings: S. cerevisiae mec2-1 strain, active compounds read high
Outline: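 mec2-1 yeast strain, carrying an alteration in DNA damage repair or cell cycle control, was exposed to compounds; growth inhibition was measured relative to vehicle-treated controls.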

[3] = NCI Yeast Anticancer Drug Screen. Data for the sgs1 mgt1 strain (AID 161);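 note: 0% = growth of cultures given vehicle only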; settings: S. cerevisiae sgs1 mgt1 strain, active compounds read high
Outline: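 Growth of a repair-deficient yeast mutant was monitored after compound treatment and expressed as inhibition relative to vehicle-treated cultures.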

[4] = NCI Yeast Anticancer Drug Screen. Data for the cln2 rad14 strain (AID 165);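 note: 0% = growth equal to vehicle treated cultures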; settings: S. cerevisiae cln2 rad14 strain, active compounds read high
Outline: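 Yeast carrying cln2 and rad14 alterations (cell cycle control and DNA damage repair) were exposed to compounds. Growth inhibition was measured against vehicle-treated controls.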

[5] = NCI Yeast Anticancer Drug Screen. Data for the bub3 strain (AID 167); settings: S. cerevisiae bub3 mutant strain, active compounds read high
Outline: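 Inhibition values come from growth of compound-treated mutant yeast normalised to vehicle-treated controls.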

[6] = NCI Yeast Anticancer Drug Screen. Data for the mlh1 rad18 strain (AID 175); settings: S. cerevisiae mlh1 rad18 strain growth inhibition, active compounds read high
Outline: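 Growth inhibition of the yeast strain was measured after compound exposure and expressed relative to vehicle-treated controls. The strain carries defined defects in DNA damage repair.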

[7] = at 5.0 µM (retest, dose inferred, filed as 0.5)
[8] = at 50.0 µM (retest, dose inferred, filed as 5.0)

Row | Compound | growth inhibition [1, 7] | growth inhibition [1, 8] | growth inhibition ([1]; at 50.0 µM) | growth inhibition [2, 7] | growth inhibition [2, 8] | growth inhibition ([2]; at 50.0 µM) | growth inhibition [3, 7] | growth inhibition [3, 8] | growth inhibition ([3]; at 50.0 µM) | growth inhibition [4, 7] | growth inhibition [4, 8] | growth inhibition ([4]; at 50.0 µM) | growth inhibition [5, 7] | growth inhibition [5, 8] | growth inhibition ([5]; at 50.0 µM) | growth inhibition [6, 7] | growth inhibition [6, 8] | growth inhibition ([6]; at 50.0 µM)
1 | O=C1C=C(Br)C(=O)C12CCc1ccccc12 (stereo not given) | 99% (active) | 99% (active) | 99.7% (active) | 100% (active) | 99% (active) | 99.8% (active) | 93% (active) | 100% (active) | 99.5% (active) | 99% (active) | 99% (active) | 99.3% (active) | 99% (active) | 99% (active) | 99.6% (active) | 99% (active) | 99% (active) | 99.5% (active)
2 | CSC(=S)n1nc(-c2ccccc2)c(N=Nc2ccccc2[N+](=O)[O-])c1C | -1% | 92% (active) | 97% (active) | -4% | 96% (active) | 96.2% (active) | 5% | 96% (active) | 97% (active) | -12% | 94% (active) | 92% (active) | 0% | 95% (active) | 94.3% (active) | -1% | 93% (active) | 98% (active)
3 | O=C(O)C(S(=O)(=O)O)S(=O)(=O)O | 99% (active) | 99% (active) | 99.2% (active) | 54% | 99% (active) | 99.4% (active) | 100% (active) | 99% (active) | 99.1% (active) | 100% (active) | 99% (active) | 99.3% (active) | 99% (active) | 99% (active) | 98.4% (active) | 99% (active) | 99% (active) | 99.3% (active)
4 | CC/C(=N\NC(=S)SC)c1ccccn1 | 24% | 96% (active) | -13.7% | 16% | 96% (active) | -5.4% | 24% | 96% (active) | 88.9% (active) | 24% | 97% (active) | 88.7% (active) | 18% | 96% (active) | 86.2% (active) | 25% | 96% (active) | 87% (active)
5 | Brc1cc2c(c(Br)c1Br)C(Br)(Br)C(c1ccccc1)=N2 | 6% | 80% (active) | 73.3% (active) | 10% | 85% (active) | 58.1% | 25% | 85% (active) | 78.6% (active) | 3% | 32% | 60.4% | 1% | 90% (active) | 27.6% | 13% | 89% (active) | 75.3% (active)
